Measured values: PubChem BioAssay (NCATS)
Several values for one entry are separate records, joined by “and”; a condition that tells them apart may be missing. Equal entries are not always repeated. Inconclusive results are not listed. Where a call stands in place of a potency, no number is given. Activity calls are given as the source filed them. Calls come from the whole dose curve; as a rule, active = well fitted inhibition curve with a large enough effect; inconclusive = small, poorly fitted or top-dose-only effect; inactive = no such curve, though single readings can be large or run the other way.
Potency is the fitted concentration of half-maximal effect.

Assay: qHTS for Inhibitors of the Aldehyde Dehydrogenase Family (ALDH1A2, ALDH1A3, ALDH2, ALDH3A1) (AID 2061307); note: nearly all actives have a fitted effect of over 50% in size; for potency: test system not described further here
Details: ALDH inhibition qHTS; series mostly up to 50.3 µM
In the case of Cc1c2c(=O)n(-c3ccccc3)[nH]c2cc(=O)n1Cc1ccco1, the Potency is reported as 22.5 µM (active).
With CCOC(=O)N1CCN(Cc2nc3cc(NC(=O)CC(C)C)ccc3n2C(C)C)CC1 the Potency was “inactive”.
With Cc1ccc(S(=O)(=O)Nc2ccc(O)c3ccccc23)c(C)c1 the Potency was 14.2 µM (active).
With Oc1ccccc1NCC(O)Cn1ccc2ccccc21 (stereo not given) the Potency was “inactive”.
For COc1ccc(CN2CCN(C(=O)c3cc4c(s3)CCC4)CC2)cc1, the Potency was “inactive”.
For CC(Sc1nc2nn(C3COC3)cc2c(=O)n1-c1ccccc1)c1ccccc1 (stereo not given), the Potency was “inactive”.
With O=C(c1ccc(Cl)cc1)c1no[n+]([O-])c1C(=O)c1ccc(Cl)cc1 the Potency was 7.98 µM (active).
For Cc1ccc(NC(=O)Nc2cc3c(cc2N2CCCCC2)n(C)c(=O)n3C)cc1Cl, the Potency was 3.55 µM (active) and 798 nM (active).
For CN1c2cc(C(=O)Nc3ccc(N4CCOCC4)cc3)ccc2C(=O)N2CCCCC21 (stereo not given), the Potency was “inactive”.
For O=C(Nc1nnc(C(F)(F)F)s1)c1ccc(Cl)cc1, the Potency was “inactive”.
With CCc1ccc(NC(=O)Cn2c(=O)n(-c3ccccc3)c(=O)c3ccc(C(=O)NCc4ccc5c(c4)OCO5)cc32)cc1 the Potency was “inactive”.
In the case of COc1cccc2cc(C(=O)Nc3ccc(C)cc3)c(=O)oc12, the Potency is reported as “inactive”.
For CC(=O)c1c(C)n(-c2ccc(N(C)C)cc2)c2ccc(O)cc12, the Potency was “inactive”.
For O=c1cc(N2CCNCC2)nc2sc(-c3cccc(-c4ccsc4)c3)nn12, the Potency was 6.31 µM (active).
In the case of CSc1ncc(CNc2cc([N+](=O)[O-])ccc2C)c(N)n1, the Potency is reported as 17.8 µM (active).
For COc1cc(O)c(C(CC(=O)N2CC(C)CC(C)C2)c2ccccc2Cl)c(OC)c1 (stereo not given), the Potency was 1 µM (active).
In the case of O=C(O)c1ccc(-n2[nH]c(-c3ccccc3)cc2=O)cc1, the Potency is reported as 8.91 µM (active).
With COc1cccc(N2CCN(c3ncnc4c3c(-c3ccccc3)cn4-c3cccc(C(F)(F)F)c3)CC2)c1 the Potency was “inactive”.
With COc1ccc(-c2ccncc2)cc1OC the Potency was “inactive”.
For O=C(N/N=C/c1ccc(Br)o1)c1cccc(F)c1, the Potency was 6.31 µM (active).
For O=C(N/N=C/c1ccco1)c1cccc(F)c1, the Potency was “inactive”.
In the case of CCCCn1cnc2cc(NCc3ccc(OCC)cc3)ccc21, the Potency is reported as 5.04 µM (active).
With Cn1ccc(=Nc2ccc(NC(=O)c3ccc(N=c4ccn(C)c5ccc([N+](=O)[O-])cc45)cc3)cc2)cc1 the Potency was 8.96 µM (active).
For COc1ccc(OC)c(NC(=O)c2cc(C3CC3)nc3c2c(C)nn3-c2ccc(C)cc2)c1, the Potency was “inactive”.
With FC(F)(F)c1ccc(CNc2nc(-c3ccncc3)nc3ccccc23)cc1 the Potency was 4.47 µM (active).
With CN1CCN(c2ccc3ncc(Nc4ccc(Cl)c(C(F)(F)F)c4)n3n2)CC1 the Potency was 28.2 µM (active).
For O=C1Cc2cc(S(=O)(=O)N3CCN(c4ccc(C(=O)O)cc4)CC3)ccc2N1, the Potency was “inactive”.
For COc1ccc(-c2cc(C(=O)Nc3sc4c(c3C(N)=O)CCCC4)no2)cc1, the Potency was “inactive”.
For COc1ccc(NC(=O)c2ccc(N3CCOCC3)nc2)cc1, the Potency was “inactive”.
With O=C(O)c1csc(-n2[nH]c(-c3cc(F)ccc3F)cc2=O)n1 the Potency was “inactive”.
With COc1cccc(NC(=O)c2cc3c(-c4ccc(Cl)cc4)nn(C)c3s2)c1 the Potency was “inactive”.
In the case of O=C1CN(S(=O)(=O)c2cccc(C(=O)Nc3ccc(OC(F)(F)F)cc3)c2)CCN1, the Potency is reported as “inactive”.
For COc1ccc(-n2ccc(C(=O)Nc3cccnc3OC)n2)cc1, the Potency was “inactive”.
In the case of COC(=O)c1ccc(S(=O)(=O)N2CCC(c3nc4ccccc4s3)CC2)cc1, the Potency is reported as “inactive”.
For O=C(Nc1ncc(Cc2ccccc2F)s1)c1ccn(-c2ccccc2)n1, the Potency was “inactive”.
For COc1ccc(-n2ccc(CNc3cccc(F)c3C#N)n2)cc1, the Potency was “inactive”.
For CCOc1ccc2[nH]c(=O)c(CN(Cc3nnnn3Cc3ccco3)C3CCCCC3)cc2c1, the Potency was 0.896 µM (active).
In the case of CCN(CC)C(=O)c1ccc(Nc2ncnc3sc(C)c(C)c23)cc1, the Potency is reported as 6.31 µM (active).
In the case of O=C1C(=O)N(Cc2ccccc2)c2ccccc21, the Potency is reported as 1.79 µM (active).
In the case of Cc1csc(-c2cc(-c3c(Cc4ccc(S(N)(=O)=O)c(F)c4)c(CC4CC4)nn3-c3nc(C(=O)O)cs3)ccc2F)c1, the Potency is reported as 12.7 µM (active).
